# Screens as filed in PubChem BioAssay.
# Shown are actives, neighbours in structure and some others; about 10% of the full set was active somewhere.
# LMNA splice mod = qHTS Assay for Modulators of Lamin A Splicing. AID 1487, 2009. Potency, µM (series often up to 46.1 µM), without a hit: top-dose ratio change, negative = inhibition, actives largely listed as inhibitors. hit rate 0.01% among 200,000. HeLa LMNA splicing GFP/RFP minigene ratio, 48 h; active = well fitted inhibition curve with a large enough effect in the signal ratio, with a control signal flat, not every such curve was filed as active; inconclusive = small, poorly fitted or top-dose-only effect, or effect the other way, or a change in a side signal; the % refers to the signal ratio; note: potency is the fitted concentration of half-maximal effect
#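 S3 HeLa cells stably expressing lamin A-EGFP splicing minigene plus DsRed2, 600 cells/well, 48 h compound exposure at 37C. Laser-scanning cytometry; analysed as GFP (500-530 nm)/RFP (575-640 nm) total intensity ratio; 0.5% DMSO vehicle.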
# PNC assembly inh = High Content Assay for Compounds that inhibit the Assembly of the Perinucleolar Compartment; PC3M PTB-GFP, PNC prevalence imaging, 16 h; active compounds read low; activity change (PNC), negative = inhibition, % at 10 µM; hit rate 3.1% among 140,000;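 active = readout at or below -70, meaning at least 70% loss of cells showing the perinucleolar compartment, a nuclear body marking cancer cells; inconclusive = readout between -30 and a set limit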;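 note: plate controls were DMSO wells for no effect and camptothecin positive control wells for full effect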
#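 Compounds are pinned in duplicate onto adhered PC3M cells stably expressing GFP-tagged PTB and incubated 16 h at 37 C. Cells are then fixed, nuclei stained with Hoechst, and PNC-positive cells counted.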
# ALDH1A1 block = qHTS Assay for Inhibitors of Aldehyde Dehydrogenase 1 (ALDH1A1) | Aldehyde dehydrogenase 1A1 (Homo sapiens), P00352 | Purified ALDH1A1, NADH fluorescence, propionaldehyde substrate | Potency, µM (doses to about 75.3 µM), for inactives: top-dose activity, negative = inhibition, usual class: inhibitors | hit rate 7.3% among 220,000;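 note: potency is the fitted concentration of half-maximal effect; plate controls were no enzyme wells and a reference inhibitor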
# ALOX12 inhib = qHTS Assay for Inhibitors of 12-hLO (12-human lipoxygenase). Polyunsaturated fatty acid lipoxygenase ALOX12 (Homo sapiens), P18054. purified 12-hLO, xylenol orange hydroperoxide absorbance. Potency, µM (series often up to 57.1 µM), for inactives: top-dose activity change, negative = inhibition, actives largely listed as inhibitors. hit rate 0.12% among 150,000. AID 1452, 2008; active = well fitted inhibition curve with a large enough effect; inconclusive = small, poorly fitted or top-dose-only effect; note: potency is the fitted concentration of half-maximal effect; nearly all actives have a fitted effect of over 55% in size
# Target sequence (P18054 whole entry, looked up): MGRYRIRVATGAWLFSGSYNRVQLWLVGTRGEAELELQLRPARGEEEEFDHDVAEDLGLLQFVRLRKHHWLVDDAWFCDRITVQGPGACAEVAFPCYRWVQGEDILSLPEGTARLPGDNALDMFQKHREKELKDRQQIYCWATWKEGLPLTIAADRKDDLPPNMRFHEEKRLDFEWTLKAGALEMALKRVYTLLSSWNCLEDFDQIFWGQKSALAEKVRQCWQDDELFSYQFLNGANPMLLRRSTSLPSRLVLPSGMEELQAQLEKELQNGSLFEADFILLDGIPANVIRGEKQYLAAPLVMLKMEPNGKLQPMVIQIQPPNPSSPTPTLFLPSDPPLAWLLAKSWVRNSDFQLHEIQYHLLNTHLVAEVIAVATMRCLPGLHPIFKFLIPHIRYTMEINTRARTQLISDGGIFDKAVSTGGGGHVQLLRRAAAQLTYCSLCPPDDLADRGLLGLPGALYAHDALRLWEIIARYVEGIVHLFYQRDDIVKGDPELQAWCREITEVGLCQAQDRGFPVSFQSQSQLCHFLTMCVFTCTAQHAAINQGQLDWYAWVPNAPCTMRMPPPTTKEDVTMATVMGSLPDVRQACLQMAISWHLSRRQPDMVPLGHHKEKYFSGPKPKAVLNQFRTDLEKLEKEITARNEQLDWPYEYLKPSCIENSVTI
#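 Lipoxygenase turnover measured by absorbance at 573 and 405 nm after Fe-XO development. Human 12hLO 150 nM, arachidonate 40 uM, pH 7.0 Hepes buffer with detergent; 15 min compound preincubation, 30 min reaction.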
# HPGD inh = qHTS Assay for Inhibitors of HPGD (15-Hydroxyprostaglandin Dehydrogenase); 15-hydroxyprostaglandin dehydrogenase [NAD(+)] (Homo sapiens), P15428; purified HPGD, NADH fluorescence kinetic, PGE2 substrate; hit rate 4.3% among 150,000; Potency, µM, for inactives: at the top dose activity change, negative = inhibition, actives largely listed as inhibitors; AID 894, 2007; note: potency is the fitted concentration of half-maximal effect
#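 NADH formation kinetics: reaction with 30 uM PGE2 and 1 mM NAD+ (final), 20 nM enzyme, Tris-HCl pH 8 with Tween 20, after 15 min compound preincubation at room temperature. Fluorescence change, last versus first of five reads.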
# * = called active by the depositor; ? = inconclusive; nt = not tested or not shown; [ ] = dose if it differs, or a comment. Unless noted, calls come from the whole dose curve; as a rule, active = well fitted inhibition curve with a large enough effect (not every such curve was filed as active); inconclusive = small, poorly fitted or top-dose-only effect, or another doubt; inactive = no such curve, though single readings can be large or run the other way. Unless noted, % is set by controls: 0 for no effect and ±100 for the full control effect.
SMILES,LMNA splice mod,PNC assembly inh,ALDH1A1 block,ALOX12 inhib,HPGD inh
Cc1ccc(S(=O)(=O)CCSc2nccn2C)cc1,15%[46 µM],nt,-12%,nt,nt
CCN1CCCC1CN=Cc1c(O)n(-c2ccccc2)c(=O)c2ccccc12 (configuration not stated),-4%,-92*,?,-2%,-28%
O=C(COC(=O)c1ccc2c(c1)OCO2)NCc1ccc(Cl)cc1,6%,?,10%,-17%,-2%
COC(=O)CSc1nc2nc(C)cc(C)n2n1,-13%,-85*,-11%,-1%,-16%
COC(=O)c1ccc(C(NC(=O)c2ccco2)[C@]2(C)C[C@H]2C2CCCCC2)cc1 (some centres not stated),nt,nt,3.5µM*,-4%,-11%
CC(C)CC(=O)Nc1ccc(Oc2ccc(NC(=O)CC(C)C)cc2)cc1,-3%,?,16%,4%,-2%
CC1(C)CC(=O)C(C=NCCN2CCOCC2)=C(O)C1,15%,-96*,?,2%,-12%
Cc1cccc(Oc2ccc(NC(=O)C3CC=CCC3C(=O)O)cc2)c1 (configuration not stated),-8%[46 µM],nt,1.8µM*,nt,nt
CCOC(=O)c1ccc([N+](=O)[O-])cc1NC(C)=O,5%,-92*,12%,-2%,4%
COc1ccc(CNc2nc(-c3ccc4c(c3)OCO4)nc3ccccc23)c(OC)c1,?,nt,3%,nt,nt
Cc1ccc(NC(=O)CCN2CCN(C/C=C/c3ccccc3)CC2)cc1,-13%,26,5%,13%,-1%
N[C@H](CCC(=O)N[C@H](CSN=O)C(=O)NCC(=O)O)C(=O)O,nt,nt,-12%,-14%,11µM*
COc1ccc(NC(=O)CSc2nnc(Cc3cccs3)n2-c2ccc(C)cc2)cc1,-6%,34,16µM*,-7%,-6%
Cc1oc2c(c1C(=O)c1ccc(Cl)cc1)C(=O)C(=O)c1ccccc1-2,?,95,?,-5%,-26%
CCOC(=O)c1c(/N=C/c2cccc([N+](=O)[O-])c2O)sc(C)c1C,?,-2,13µM*,-17%,?
CN(C)CCn1c2c(c(SCC(=O)Nc3ccc(F)cc3F)nc1=O)CCC2,4%[46 µM],nt,nt,nt,nt
COC(=O)CC1Oc2cc3oc4c5ccccc5oc(=O)c4c3cc2O1 (configuration not stated),nt,nt,?,1%,-18%
CC(=O)Nc1ccc2c(c1)C(=Nc1ccc(C(=O)O)cc1)c1ccccc1-2,nt,nt,-4%[13.5 µM],4%[11.4 µM],-16%
Cc1cc(Cc2c(C)c(C)c(Cc3cc(C)cc(C(C)(C)C)c3O)c(C)c2C)c(O)c(C(C)(C)C)c1,nt,nt,7%[13.5 µM],-5%[11.4 µM],-6%
COC(=O)C(Cc1ccc(O)cc1)NC(=O)c1ccccc1OC (configuration not stated),11%,-5,28µM*,2%,-11%
CC(C)NC(=O)c1ccc2c(=O)n(C3CCCC3)c(=S)[nH]c2c1,9%,?,0.45µM*,-6%,-5%
COCCn1nnnc1C(c1ccc(C)cc1)N1CCN(Cc2ccc3c(c2)OCO3)CC1 (configuration not stated),5%,9,-5%,-8%,nt
O=C1c2oc3ccccc3c(=O)c2C(c2cccnc2)N1CCCN1CCOCC1 (configuration not stated),-4%,15,-4%,-9%,-3%
